The values that follow come from PubChem BioAssay AID1508600 (Functional Genomics Laboratory (NCATS/FGL), 2020).

Screen size: about 53,000 sequences; about 3,700 (7%) were called active.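 Rule for the calls: active = gene knockdowns whose robust z-score for IL-1 alpha signal is at least 2 or at most -2, so actives lie on both sides; inactive = the rest.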 The sample as a whole holds a higher share of actives than the screen did.

A short description of this experiment: Components of the Cytosolic LPS Sensing Pathway: Gene Identification via Genome-wide siRNA Screen. The note with it: RAW264.7 macrophages, IL-1a HTRF, actives lie on both sides, screened at 100 nM (by protocol), cells primed 5 h with Pam3CSK4 first. From the text: Non-canonical inflammasome activation by cytosolic LPS is a critical component of the host response to Gram-negative bacterial infection, however we lack a comprehensive understanding of the cellular processes that control this pathway. Here we describe a genome-wide siRNA screen to identify genes regulating the mouse macrophage IL-1 alpha response to cytosolic LPS.
RAW264.7 cells were maintained in complete DMEM media, comprising DMEM with 4.5 g/L glucose, 10% FBS (Gemini Bio-Products, West Sacramento, CA), 2 mM Glutamine (Lonza) and 20 mM HEPES (Lonza), hereafter complete DMEM.
The RNAi screen was conducted in 384-well format using the Ambion Silencer Mouse Genome siRNA Library (#4391425), which consists of three unique, nonoverlapping, nonpooled siRNAs for each of 17,000 gene targets. siRNA reagents ([…]) were stamped into 384-well white flat-bottom microplates (Corning, 3570) using a Velocity11 VPrep liquid handling system (Agilent) integrated into a BioCel robotic platform (Agilent) in columns 1-22, leaving columns 23-24 empty for negative (Ambion, Negative control #1) and positive (mouse Casp4) controls, respectively. The median value of each plate's negative control column was used to normalize sample wells, and the positive control was used to assess transfection efficiency and assay performance.
Lipofectamine RNAiMAX Transfection Reagent ([…]; Invitrogen) was added in […] serum-free, antibiotic-free media to plate wells using a Thermo Scientific Matrix WellMate and Microplate Stacker. Plates were incubated for 45 min at room temperature to allow for the sufficient formation of siRNA-lipid complexes. Cells were seeded at a density of 1x10^4 cells per well in 20 microL media containing 20% (vol/vol) FBS without antibiotics. The final concentration of siRNA in each well was 100 nM. Cells were cultured for 48h at 37 degrees C in 5% CO2 before addition of […] of TLR ligand Pam3CSK4 for 5 hours. The medium was then removed, replaced with […] growth media and cell were transfected with […] of LipidA and TransIT-TKO (Mirus) for 24 hour. At the end of the LipidA treatment, […] of supernatant was transferred to a 384 Greiner Bio-one non-binding low volume plate and […] of IL-1a HTRF reagent (Cisbio, 62MIL1APEH) was added and incubated at room temperature overnight. The plates were read on an EnVision plate reader (PerkinElmer). Cell viability was measured by adding 20ul Cell Titer Glo to the original plate and running a luminescence read on the EnVision. The quantified IL-1a signal for each siRNA gene-targeted well was divided by the median of the negative control wells and multiplied by 100 to achieve a negative control normalized value for each well/siRNA. This normalized value was then used to generate a robust z-score by first taking the log of each value and then by subtracting the median and dividing by the […].
As for CCUAUGGUGCUCUUAUAAATT against Dpp6, the z-score is -0.178 (inactive).
The same measure for GGAUCUCUGGGUCUGAAAATT against Ccz1: 0.606 (inactive); for UGGACUUGCUUCUCACAUCTT against Olfr694: -2.22 (active); for CCCUGAACCCUAACAUCACTT against Tcirg1: 0.593 (inactive).
The same measure for GCGAUCCUCUCUACUUAACTT against Eno4: -1.49 (inactive).
GGAUGGUCUGCUAUUACAUTT against Phf7: the z-score is 0.832 (inactive).
Turning to CCAGUUUGAUGGUAGACAATT against Tifa, the z-score is -1.38 (inactive).
Under UCGAUAGCCUCAAUCAGCATT against Zfp58 stands -1.99 (inactive); under GGUACCUAGGAUGCUCUCATT against Ift140, -2.23 (active).
Under GCACUGGACCAAAGAACGGTT against Cercam stands 1.14 (inactive); under GGGCAAGUAUGGCUAUGUGTT against Pram1, -0.178 (inactive).
On to GGUUGGACAACAUAAUAAGTT against Riox2, for which the z-score is 1.17 (inactive).
The same measure for GGAAUCAGAUACAAAGGAGTT against Sil1: 0.265 (inactive).
The same measure for GGAGGAAAGUUGUAUUUGATT against Nudt7: 0.148 (inactive).
The same measure for GGAAAAACAUGCCAAAAAATT against Mettl15: -0.222 (inactive); for GCAGGUACUGCGCUAUUAUTT against Atp13a2: -0.766 (inactive).
Consider GGAUUUUCAAUUCAUACCCTT against Psmb1, for which the z-score was -0.189 (inactive).
Under GUAUGACCAGAAGAAAAAGTT against Lrrc72 stands -2.19 (active); under CCCACUCCUUCUAAAAGUUTT against Cyp3a13, -0.909 (inactive); under GGGACAAGAUCUGAACUUCTT against Rgl3, -0.36 (inactive).
Under GCUCGAGUACCUGUACCUATT against Elfn1 stands 3.11 (active); under GGAGCUCCUGUACGACUAUTT against Kmt5a, -1.66 (inactive).
Under GGCUUUAGCAGAUGAGCGATT against Sptbn4 stands -0.0568 (inactive); under CCUUACAUGUUGACUACCCTT against Rnase13, 0.403 (inactive).
On to GGCUCAGUGAAGGCAAGUUTT against Hspb2, for which the z-score was 2.56 (active).
As for CCAAUUUCCUUUCAGACUGTT against Cxxc4, the z-score is -1.2 (inactive).
The same measure for CGCGGCAUAAACAUGUAAATT against Gatc: -1.07 (inactive).
Consider GAGUGAGCAAAUACCAGUUTT against 1700001J03Rik, for which the z-score is 2.52 (active).
With CCCUGUGACUCCAAAAUGATT against Dbh, the z-score was -1.01 (inactive).
The same measure for GGCCUGUGGAAGAAAUACGTT against Pdhb: 1.82 (inactive).
As to GGUGUUGAGAUCCACAAGGTT against Tceanc2, the z-score is -2.44 (active).
As for GGUACACAACCAUCCUUGATT against Olfr600, the z-score was -2.33 (active).
The same measure for GGAAGAAAGUGAAGAAGAGTT against Cdr1os: -0.387 (inactive).
Take GCUGUACUAUCUUUUUCAUTT against Olfr165: the z-score is -0.0549 (inactive).
Under CCUAGUCCUGAUUUAUCAGTT against Ddx39b stands -2.02 (active); under “GGUUCUAGGACCUAUUUUGTT against Cep57”, 1.87 (inactive); under CCCUUUCGACAGAUUAGACTT against Zfp69, -1.23 (inactive).
The same measure for GGACUUCUCCAUCCUGCUUTT against Alg1: -0.542 (inactive); for GGACGGUGACCUGUAUGAUTT against Cpxm1: -2.4 (active); for GGUAUCCUGAUUGUUGAGUTT against Fam228a: 1.18 (inactive).
Under GGAGCUGCUGUUAAUUCCATT against Col5a3 stands 1.3 (inactive).
For the sequence CGAUGCAAAAAGAAUAGACTT against Mark1, the z-score is 0.673 (inactive).
The same measure for GGAUUUCCUUUUAAGACUUTT against Rab3il1: -0.71 (inactive).
The same measure for GGAUGAGAAGAAAGAAGAUTT against Srrt: -1.36 (inactive); for GGUUGCCAAUGACACUCGGTT against Trak2: -0.342 (inactive).
For the sequence CGGCACUGUCAUAAGUGUGTT against Utp4, the z-score was 2.39 (active).
Under GGAGGCACAGAGAUUGAAGTT against Sry stands 0.247 (inactive); under GCCCGGUAAAGGUAUCCAUTT against Trp53bp1, 0.384 (inactive).
The same measure for GGCAGAAUAUACUUGCCCUTT against Uevld: -0.156 (inactive); for GGUUUAGGGUCAAGAUAUUTT against Ttf2: -1.39 (inactive); for CGACUAUAGACUCUUGAAUTT against 1810037I17Rik: 0.573 (inactive).
The same measure for AUGCUUUGAUCAGUAUGAATT against Vmn1r188: -2.38 (active).
For GGAAACCUUUUCAUUAACATT against Il23r, the z-score was 0.138 (inactive).
The same measure for CCUGCGUUGACCAAUCAGATT against C2cd2l: -1.26 (inactive); for UGAUAGUCUCCACUAAAUUTT against Gm4884: -0.265 (inactive); for ACUCCUAUGAGCUAGCUGUTT against Krt42: 0.919 (inactive).
The same measure for GCCAGCGACCUUUAGUACATT against Cmtm1: 2.08 (active); for GGCAGUAGCCAGAAGGCAUTT against Rnf215: 0.373 (inactive); for GCAUCGCAUUUAAAUAGAATT against 4833408A19Rik: 0.965 (inactive).
Under GGAAGCGGGAGAUAGAGGATT against Xpo6 stands -0.108 (inactive); under CAAACUGGGUCCCAAUGAATT against Ndufa4, 2.7 (active).
Take GGCGGCAAGCAACAACAAUTT against Ssbp1: the z-score was 0.155 (inactive).
Under GGUAGAAUGUGUGAUACCCTT against Rogdi stands 0.205 (inactive).
As for GCAAGUGGAGUUUAUUGAUTT against Dbndd2, the z-score was -0.0399 (inactive).
In the case of “GCUAUUGGGUAGAUUGAUATT against Baat”, the z-score is 0.251 (inactive).
The same measure for GGAAAUGCUGCCAUUGUUATT against Aldh3a2: 0.333 (inactive).
For GGGCUUACUGCUUAAUAGATT against Fundc2, the z-score was 0.481 (inactive).
The same measure for GGAGAUCCCGUCACUAUCUTT against Lrrc61: -0.439 (inactive).
Under GGUAUUUAGGUUGAUAACATT against Kbtbd8 stands -0.206 (inactive); under GGUGGUGCCAAGAUGUUGUTT against Aste1, 2.26 (active).
The same measure for CCUGUCUUUAGUGGACUUUTT against Olfr1453: 0.22 (inactive).
In the case of GCAGACAACUAGACAUACATT against Selenok, the z-score was -0.42 (inactive).
The same measure for GGUCUCUGUACUUUGACUGTT against Cldn19: -1.2 (inactive).
With GGAAGUUACAGAUGUGGCUTT against Nog, the z-score is -0.879 (inactive).
The same measure for GCAAGAGCUGAGUACUCUGTT against Ahsp: -0.522 (inactive); for GGCCUUACUCUUAAGUUCUTT against Brf1: 3.7 (active).
Turning to GGCCUCUGAGGACAAGUUUTT against Als2cl, the z-score is 0.0383 (inactive).
The same measure for GGUCAUAAGAAGCUCAAGATT against Serpinb9d: 0.268 (inactive); for GGAUAAGAAACACAAGAAGTT against Srrm1: 2.04 (active).
Under GCUAUUCGUUUCUUAUAACTT against Slc19a3 stands 0.83 (inactive); under GGAGGAAAUGAUGAUUUUCTT against Kbtbd2, 0.283 (inactive); under CCCGAACCUUAGUAAAUGUTT against Psmd8, 0.308 (inactive).
The same measure for GGACAUUUUUAUGCACAAUTT against Il1rl2: 1.76 (inactive); for GGCCUUAGAGAAAAUCUUUTT against Brd3: 0.871 (inactive).
Regarding GUAUUGGAUACGAAGCAGATT against Defb2, the z-score is -0.154 (inactive).
The same measure for UGGUGAAUACCAGUCUAAUTT against Tnfrsf23: 0.0551 (inactive); for GCACUACAGACACUUUUAGTT against Gm5533: -2.12 (active); for GCUGCGUAGAACCAUAUGCTT against Cst9: -0.802 (inactive).
The same measure for GCGAUGUGGACAGAAGUACTT against Cyba: 1.01 (inactive); for GGUUUGUAUCUUAAAUGCCTT against Tdpoz4: 2.88 (active).
The same measure for GGCUCUGGCAGAAAUGGAUTT against Pex26: -0.0204 (inactive).
For GGAAGUCUCUAUCCUGAACTT against Prss50, the z-score was -0.24 (inactive).
Under GGGCCAAGGAACCUAUUUGTT against Ltbr stands 0.58 (inactive); under GGAUCCUUUGGUUAUAAGATT against Nav1, -1.28 (inactive).
The same measure for GGAAUACCAGGCCUUCCUUTT against B4galnt1: -0.886 (inactive).
The same measure for GGUAGAUCAGUAAUAGUUATT against Glrb: 0.837 (inactive).
For CCUGAUGGAUGAUGAAUCATT against Trap1a, the z-score is -1.42 (inactive).
The same measure for GCCGGACAACUCUAAUCAGTT against Herpud1: 3.22 (active); for GCCCUGGAAAGGAUGUUUGTT against Hba-a1: -0.607 (inactive); for GGUUAAAAGCCAUGUGUAATT against Pggt1b: -0.151 (inactive).
The same measure for CGGAAUAUAGAAUGAAACCTT against Cd200r3: 0.731 (inactive); for GCUUGAUUAUUGUGUGUCCTT against Olfr786: -1.53 (inactive).
For CCAGAUGCAGUCACAAGUCTT against Klf4, the z-score was 0.843 (inactive).
As to GGAUGAGAAUGGUUAUACUTT against Asz1, the z-score is 0.328 (inactive).
The same measure for GCUGUAAUUCCUAAGUUAUTT against Ubxn6: 0.268 (inactive); for CCCUCAGUUGGUCACAUGUTT against Mpc1: -0.182 (inactive); for GGUGGAAGAUUAGUGACUUTT against Trim38: 1.63 (inactive).
On to CGCAGCUUUCUAUACUGGCTT against Ngf, for which the z-score is 2.41 (active).
